From PubChem BioAssay
Sampled rows, rich in hits. Any-hit rate of the full collection: about 6.8%.
T cruzi growth-1: T. cruzi intracellular proliferation inhibitors, primary screen, cell-based, beta-gal Tulahuen parasites, NIH3T3 host, luminescence; T. cruzi beta-gal in NIH3T3, GalScreen luminescence, 90 h; inhibition, % at 8.34 µM; 5.9% of 77,000 active; AID 624255, 2012;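 active = mean inhibition above about 93%, with at least 55% of replicates each passing it, limit read from the data, passing the limit was not always enough; inconclusive = only one of those two conditions holds; inactive = neither condition holds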
C diff HTS: C. difficile growth inhibitors, primary screen, HTS; Clostridium difficile clinical isolate growth, OD600, 24 h; hits give low values; growth activity, negative = inhibition, % at 16 µg/mL (by protocol); 0.25% of 86,000 active;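 active = mean growth activity at or below -80% and every replicate also at or below -80%; inconclusive = mean at or below -80% but some replicate above -80%; inactive = mean growth activity above -80%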;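 also: 0% = DMSO wells and -100% = levofloxacin 16 µg/mL wells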
Pf Dd2 growth: P. falciparum Dd2 growth inhibitors, primary screen, SYBR Green fluorescence, single dose replicates. AID 1159554, 2015. 72 h; hits give low values. 2.3% of 94,000 active. activity change, % at 10 µM; in the data active = activity change below about -80%; inconclusive = no clear call, values can overlap the other calls
T cruzi growth-2: T. cruzi intracellular proliferation inhibitors, confirmation, cell-based, NIH3T3 host, beta-gal parasite, luminescence, cherry-pick. 72% of 5,600 active. shares compounds with T cruzi growth-1. inhibition, % at 8.35 µM. T. cruzi beta-gal in NIH3T3, GalScreen luminescence, 90 h;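 active = mean replicate inhibition above about 95% and at least 55% of replicates individually reaching it, limit read from the data; inconclusive = only one of the two criteria is met; inactive = neither criterion is met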
T cruzi growth-3: inhibitors of intracellular T. cruzi replication, confirmation, NIH3T3 host cells, beta-gal parasites, cherry-pick, set 2. shares compounds with T cruzi growth-1. T. cruzi beta-gal in NIH3T3, GalScreen luminescence, 90 h. inhibition, % at 2.09 µM. 21% of 5,600 active;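 active = mean inhibition above about 95%, with at least 55% of replicates also reaching it, limit read from the data; inconclusive = meets just one of the two conditions; inactive = meets neither condition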;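 also: plate controls were neutral control median for no effect and positive control median for full effect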
NIH3T3 tox: cytotoxicity in mouse NIH/3T3 fibroblasts, confirmation, cytotoxicity control for T. cruzi proliferation inhibitor project, cell-based, cherry-pick, single point. shares compounds with T cruzi growth-1. NIH/3T3 viability, CellTiter-Glo ATP luminescence, 90 h. cytotoxicity (signal decrease), % at 8.35 µM. 14% of 5,600 active;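 active = mean signal decrease across replicates above about 35% based on untreated-well scatter, with enough replicates individually passing, limit read from the data; inconclusive = no rule stated though some were filed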;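 also: 0% = median of neutral control wells and 100% = median of positive control wells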
NIH3T3 tox 2: NIH/3T3 fibroblast cytotoxicity, confirmation, cytotoxicity control, cell-based, cherry-pick, single point, set 2. shares compounds with T cruzi growth-1. NIH/3T3 viability, CellTiter-Glo ATP luminescence, 90 h. inhibition, % at 24.9 µM. 56% of 5,600 active. AID 651744, 2012;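 active = mean loss of cell viability signal at or above a set limit, and enough replicates individually reaching it; inconclusive = meets only the mean limit or only the replicate share; inactive = meets neither condition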;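 also: 0% = median of neutral control wells and 100% = median of positive control wells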
An asterisk follows results filed as active.

What do the screens show for `O=C(N[C@@H]1CC[C@H](CCn2cc(-c3ccccc3F)nn2)O[C@@H]1CO)c1ccc2c(c1)OCO2`?
T cruzi growth-1: 71.3; Pf Dd2 growth: -58.8

What do the screens show for `C[C@@H]1CCCCO[C@@H](CN(C)S(=O)(=O)c2ccccc2)[C@@H](C)CN([C@H](C)CO)C(=O)c2cc(NC(=O)Nc3ccc(C(F)(F)F)cc3)ccc2O1`?
T cruzi growth-1: 55.9; C diff HTS: 10.3; Pf Dd2 growth: -71.3

How did Cc1cc(C(=O)Nc2cccc3c2O[C@H](CN(C)C)[C@@H](C)CN([C@H](C)CO)C3=O)n(C)n1 do in these assays?
T cruzi growth-1: 12.6; C diff HTS: -1.9; Pf Dd2 growth: 14.9

What do the screens show for `CCCNC(=O)N(C)C[C@@H]1Oc2cc(C#Cc3cccc(F)c3)ccc2S(=O)(=O)N([C@@H](C)CO)C[C@@H]1C`?
T cruzi growth-1: 116.6*; C diff HTS: -20.8; Pf Dd2 growth: -44.6; T cruzi growth-2: 109.6*; T cruzi growth-3: 46.6; NIH3T3 tox: 32.0; NIH3T3 tox 2: 83.1*

Results for CO[C@@H]1CN(C)C(=O)c2cc(NS(=O)(=O)c3ccccc3Cl)ccc2OC[C@H](C)NC[C@@H]1C ?
T cruzi growth-1: -18.8; Pf Dd2 growth: 33.1

What do the screens show for `CO[C@@H]1CN(C)C(=O)c2cc(NC(=O)C3CCOCC3)ccc2OC[C@@H](C)N(CC2CCOCC2)C[C@H]1C`?
T cruzi growth-1: 18.2

What do the screens show for `CC(C)NC(=O)N(C)C[C@@H]1OCCCC[C@H](C)Oc2ccc(NS(=O)(=O)c3ccc(Cl)cc3)cc2C(=O)N([C@H](C)CO)C[C@H]1C`?
T cruzi growth-1: -43.3; C diff HTS: -1.7

Results for CNC[C@@H]1Oc2cc(C#CCC3CCCC3)ccc2S(=O)(=O)N([C@@H](C)CO)C[C@H]1C ?
T cruzi growth-1: inconclusive; C diff HTS: 20.1; Pf Dd2 growth: -61.3; T cruzi growth-2: 100.6*; T cruzi growth-3: 60.4; NIH3T3 tox: inconclusive; NIH3T3 tox 2: 104.6*

What do the screens show for `C[C@H](CO)N1C[C@H](C)[C@@H](CN(C)C(=O)C2CCCCC2)Oc2ncc(/C=C/c3ccccc3)cc2C1=O`?
T cruzi growth-1: 113.2*; C diff HTS: -10.1; Pf Dd2 growth: -88.7*; T cruzi growth-2: 111.6*; T cruzi growth-3: 67.7; NIH3T3 tox: -40.8; NIH3T3 tox 2: 1.3

Results for CCC(=O)N1CC2(CCN(C(=O)NC(C)C)CC2)c2c(n(C)c3cc(OC)ccc23)[C@H]1CO ?
C diff HTS: -8.8; Pf Dd2 growth: -46.1

Results for COc1ccccc1CNC(=O)C[C@@H]1CC[C@H]2[C@@H](COC[C@@H](O)CN2Cc2cccc(-c3ccncc3)c2)O1 ?
T cruzi growth-1: 121.9*; C diff HTS: -2.0; T cruzi growth-2: 81.8; T cruzi growth-3: 92.8; NIH3T3 tox: 48.1*; NIH3T3 tox 2: 43.6*

What do the screens show for `C[C@@H]1CN([C@H](C)CO)C(=O)c2cc(NS(=O)(=O)c3ccccc3)ccc2O[C@@H](C)CCCCO[C@@H]1CN(C)Cc1ccc2c(c1)OCO2`?
Pf Dd2 growth: -68.7

Results for C[C@H]1CN([C@@H](C)CO)C(=O)c2cc(/C=C/c3ccccc3)cnc2O[C@H]1CN(C)C(=O)NC1CCCCC1 ?
C diff HTS: 5.7; Pf Dd2 growth: -24.5

Results for O=C(c1ccccc1F)N1CC[C@@H]2[C@H](CO)Nc3ccc(-c4ccccc4)cc3[C@@H]21 ?
T cruzi growth-1: 81.0; C diff HTS: -1.1; Pf Dd2 growth: 26.4

How did CCC(=O)N[C@H]1C=C[C@H](CC(=O)NCCN2CCCCC2)O[C@@H]1CO do in these assays?
T cruzi growth-1: -2.2; C diff HTS: 1.0; Pf Dd2 growth: 6.5

How did COC(=O)C[C@@H]1C=C[C@@H](NC(=O)Nc2ccc(C(F)(F)F)cc2)[C@@H](CO)O1 do in these assays?
T cruzi growth-1: 15.4; Pf Dd2 growth: 1.2

How did C[C@H](CO)N1C[C@H](C)[C@@H](CN(C)C(=O)C2CCCCC2)Oc2cc(C#CCN(C)C)ccc2S1(=O)=O do in these assays?
C diff HTS: 2.6; Pf Dd2 growth: -18.5

Results for CC(C)CC#Cc1cnc2c(c1)C(=O)N([C@H](C)CO)C[C@H](C)[C@@H](CN(C)Cc1ccccc1F)O2 ?
T cruzi growth-1: 103.2*; C diff HTS: -5.2; Pf Dd2 growth: -28.5; T cruzi growth-2: 110.7*; T cruzi growth-3: 79.4; NIH3T3 tox: 8.3; NIH3T3 tox 2: 102.8*

What do the screens show for `CCCC#Cc1ccc2c(c1)O[C@H](CN(C)Cc1ccccn1)[C@@H](C)CN([C@H](C)CO)S2(=O)=O`?
T cruzi growth-1: 103.9*; C diff HTS: 4.0; T cruzi growth-2: 107.5*; T cruzi growth-3: 74.9; NIH3T3 tox: 40.5*; NIH3T3 tox 2: 68.5*

What do the screens show for `CCC(=O)N1CC[C@@H]2[C@H]1c1cc(-c3ccc(F)cc3)ccc1N(C)[C@@H]2CO`?
T cruzi growth-1: 101.0*; C diff HTS: 5.5; Pf Dd2 growth: -9.1; T cruzi growth-2: 107.0*; T cruzi growth-3: 65.8; NIH3T3 tox: 8.2; NIH3T3 tox 2: 24.1*

What do the screens show for `OC[C@@H]1[C@H](c2ccc(C3=CCCC3)cc2)[C@H]2CN(CCC(F)(F)F)CCCCN12`?
T cruzi growth-1: 103.2*; C diff HTS: 2.3; Pf Dd2 growth: -76.9; T cruzi growth-2: 100.2*; T cruzi growth-3: 57.7; NIH3T3 tox: 15.2; NIH3T3 tox 2: 103.1*

Results for C[C@@H]1CN([C@H](C)CO)C(=O)CCCn2cc(nn2)CO[C@@H]1CN(C)C(=O)Nc1ccc(C(C)(C)C)cc1 ?
T cruzi growth-1: 122.3*; C diff HTS: -1.8; Pf Dd2 growth: 1.5; T cruzi growth-2: 101.0*; T cruzi growth-3: -47.5; NIH3T3 tox: -2.4; NIH3T3 tox 2: 5.8
